For 50 compounds, Potency and activity change, negative = inhibition results are on record in PubChem BioAssay AID485290 (National Center for Advancing Translational Sciences (NCATS), 2010).

Molecules are shown by their SMILES. The campaign covered roughly 350,000 compounds. About 990 (0.28%) were called active. Inconclusive results (about 2%) are left out. The entries come from a sample that favours actives as a whole. A call without a number means that no potency is given here. Values without a mark were called inactive. Calls follow the shape of the dose curve; as a rule, active = well fitted inhibition curve with a large enough effect; inconclusive = small, poorly fitted or top-dose-only effect; inactive = no such curve, though single readings can be large or run the other way.
Potency is read from the fitted curve at half-maximal effect.

Sequence of Tyrosyl-DNA phosphodiesterase 1 (Homo sapiens) (Q9NUW8 whole entry, looked up): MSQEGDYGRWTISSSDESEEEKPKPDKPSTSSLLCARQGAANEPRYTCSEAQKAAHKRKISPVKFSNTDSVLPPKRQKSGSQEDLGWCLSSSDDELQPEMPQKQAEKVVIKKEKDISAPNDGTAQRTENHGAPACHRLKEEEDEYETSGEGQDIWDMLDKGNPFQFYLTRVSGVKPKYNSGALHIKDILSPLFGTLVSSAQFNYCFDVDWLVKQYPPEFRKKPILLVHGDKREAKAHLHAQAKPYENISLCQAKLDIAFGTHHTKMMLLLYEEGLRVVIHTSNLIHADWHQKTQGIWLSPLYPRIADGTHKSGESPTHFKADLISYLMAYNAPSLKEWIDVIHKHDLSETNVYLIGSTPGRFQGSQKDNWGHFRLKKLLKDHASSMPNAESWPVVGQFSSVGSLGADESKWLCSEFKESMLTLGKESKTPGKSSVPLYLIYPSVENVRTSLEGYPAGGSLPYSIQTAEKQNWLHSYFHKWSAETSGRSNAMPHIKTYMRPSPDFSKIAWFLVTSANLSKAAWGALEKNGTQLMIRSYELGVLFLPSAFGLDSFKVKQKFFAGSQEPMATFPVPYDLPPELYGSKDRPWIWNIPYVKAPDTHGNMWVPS

For the assay, the target named is Tyrosyl-DNA phosphodiesterase 1 (Homo sapiens) (UniProt Q9NUW8). In words: qHTS Assay for Inhibitors of Tyrosyl-DNA Phosphodiesterase (TDP1). Also: nearly all actives have a fitted effect of over 40% in size. As to conditions: recombinant TDP1, AlphaScreen DNA substrate cleavage; series mostly up to 130 µM. The source says:
NIH Molecular Libraries Probe Production Network [MLPCN]
NIH Chemical Genomics Center [NCGC]
Assay Provider: Yves Pommier and Christophe Marchand, National Cancer Institute
Assay Title: qHTS Assay for Inhibitors of Tyrosyl-DNA Phosphodiesterase (TDP1); also: nearly all actives have a fitted effect of over 40% in size
Human tyrosyl-DNA phosphodiesterase I (Tdp1) is a rational anticancer target because this enzyme is involved in the repair of DNA lesions created by the trapping of human DNA topoisomerase I (Top1) following treatment by anticancer agents such as camptothecins. Recombinant Tdp1 was expressed and purified from E. coli in the laboratory (Anthony et al, Nucleic Acids Research, 2007, Vol. 35, 4474-4484). A Tdp1 DNA substrate bearing a 5' biotin and a 3' phospho-tyrosine was obtained by custom synthesis. This oligonucleotidic DNA substrate was subsequently coupled to a fluorescein isothiocyanate (FITC) group via the free amino group present on the phospho-tyrosine. Tdp1 was screened against the NCGC small molecule library using the AlphaScreen (AS) detection method in which a streptavidin donor AS bead is bound at the 5' end and an anti-FITC AS acceptor bead is bound at the 3' end of the DNA oligonucleotidic substrate. In the presence of Tdp1, the enzyme cleaves the tyrosine-FITC group, leaving a 3' end phosphate on the DNA substrate. This cleavage reaction results in a loss of signal in AS.
[1] 3 ul of buffer is dispensed in columns 3 & 4 as negative control (no enzyme and maximum signal),
[2] 3 ul of enzyme (1 nM final) is dispensed in columns 1,2, 5-48,
[3] 1 ul of substrate (15 nM final) is dispensed throughout the plate,
[4] 1 ul of AS donor/acceptor bead mix (10 ug/ml final) is dispensed throughout the plate
3 ul of Tdp1 enzyme is dispensed to 1536-well Kalypsys black solid bottom plates. Compounds and controls (23 nl) are transferred via Kalypsys Pin Tool. The plates are incubated for 15 min at room temperature, and then 1 ul of substrate is added to start the reaction. After 5 min incubation at room temperature, 1 ul of AS donor/acceptor bead mix is added and the plates are further incubated for 10 min at room temperature. The detection is then performed on a PerkinElmer Envision reader.
In the case of `CCN(CCCNC(=O)c1ccc(Sc2ccc(C)cc2)c(NC(C)=O)c1)c1cccc(C)c1`, the Potency entry was “inactive”.
In the case of `Cc1ccc(S(=O)(=O)NC(N)=NCCC[C@@H](NC(=O)CNC(=O)c2ccccc2)C(=O)Nc2cc(C(F)(F)F)ccc2Cl)cc1`, the Potency entry was “inactive”.
For the compound `COc1ccc(-c2nn(-c3ccccc3)cc2/C=C2/SC(=S)N(CCCC(=O)O)C2=O)c(C)c1`, the Potency is 39.8 µM (active).
In the case of `O=C(CNC(=O)c1ccc(Cl)cc1Cl)OC(C(=O)Nc1cc(C(F)(F)F)ccc1Cl)c1ccccc1` (stereo not given), the Potency entry is “inactive”.
Consider `COC(=O)c1ccc(NC(=O)CSc2n[nH]c(-c3ccccc3)n2)cc1`, for which the Potency entry is “inactive”.
With `Cc1cc2c(s1)c1cnn(Cc3c(F)cccc3Cl)c(=O)c1n2C`, the Potency result is “inactive”.
Still for that read-out and setting: for `COc1ccc(C2Nc3ccccc3C(=O)N2Cc2ccccc2)cc1COc1ccc(C(N)=O)cc1` (stereo not given) the value was “inactive”; for `O=C(NCCCO)C(=O)Nc1c2c(nn1-c1ccccc1)CSC2`, “inactive”.
Regarding `COc1ccc(CCn2c3c(c(=O)[nH]c2=S)CN(C(C)C)CN3)cc1OC`, the Potency result is “inactive”.
`O=C(CCC1CCCN(C(=O)c2ccc(F)c(F)c2)C1)N1CCN(c2ccccn2)CC1` (stereo not given): the Potency result is “inactive”.
As to `CC1(C)C(=O)Nc2ccccc2N1C(=O)COC(=O)Cn1cnc2ccccc2c1=O`, the Potency result was “inactive”.
On to `COc1cccc(C2c3c(ncn(-c4cccc(Br)c4)c3=N)Oc3ccc4ccccc4c32)c1` (stereo not given), for which the Potency result is “inactive”.
For the compound `CC(C)COC(=O)c1ccc(NC(=O)C2C3C=CC(C3)C2C(=O)O)cc1` (stereo not given), the Potency entry is “inactive”.
Take `O=C(Nc1nnc(-c2ccc(Cl)cc2)o1)c1ccccc1Br`: the Potency entry was “inactive”.
For the compound `CN(C)c1ccc(C(=O)NCC(=O)OC(C(=O)Nc2cc(C(F)(F)F)ccc2Cl)c2ccccc2)cc1` (stereo not given), the Potency entry is “inactive”.
`CC(=O)NC(c1cccs1)c1cc(Cl)c2cccnc2c1O` (stereo not given): the Potency entry is “inactive”.
Take `COc1ccc(S(=O)(=O)Nc2cccc3cccnc23)c(N)c1`: the Potency result was “inactive”.
Same read-out and setting: for `CCOC(=O)N1CCc2c(sc(NCc3cccc(F)c3)c2C(=O)Nc2ccccc2OCC)C1` the value was “inactive”.
With `CCOC(=O)C1=C(C)c2ccccc2OC1C(=O)OCC` (stereo not given), the Potency entry is “inactive”.
On to `Cc1ccc(NC(=O)CCCn2c(=O)c3cccn3c3ccccc32)cc1Cl`, for which the Potency result is “inactive”.
Still for that read-out and setting: under `Cc1ccc(C(=O)O)cc1-c1ccc(/C=C2\SC(=O)N(CC(=O)Nc3ccc4c(c3)OCO4)C2=O)o1` stands 10 µM (active); under `N#Cc1ccc(OC2=NS(=O)(=O)c3ccccc32)cc1`, “inactive”.
Take `COC(=O)c1ccc(NC(=O)CCc2c(C)nn(-c3ccc(N4CCCC4)nn3)c2C)cc1`: the Potency result was “inactive”.
Take `CN(C)C(CNC(=O)c1ccc(OCc2cn3ccccc3n2)cc1)c1ccco1` (stereo not given): the Potency is 14.1 µM (active).
Regarding `Cc1ccc(Cc2cnc(N)s2)o1`, the Potency was 20 µM (active).
With `COc1ccc(NC(=O)CCN2C(=O)/C(=C/c3ccc4c(c3)OCO4)SC2=S)cc1`, the Potency result is “inactive”.
As to `CCCCCC(=O)Nc1ccc(S(=O)(=O)Nc2ccc(Cl)nn2)cc1`, the Potency entry is “inactive”.
As for `COc1ccc(Cc2nc3ccc(C(=O)NCc4ccccc4Cl)cc3o2)cc1`, the Potency result is “inactive”.
Same read-out and setting: under `O=C(CCNC(=O)c1ccccc1)NN=Cc1ccc(Br)o1` stands 14.1 µM (active); under `CCCS(=O)(=O)Nc1cccc(-c2cn3ccsc3n2)c1`, “inactive”; under `O=C(CCC1CCCN(C(=O)Cc2ccc(F)cc2)C1)N1CCN(c2ccccn2)CC1` (stereo not given), “inactive”.
Same read-out and setting: for `COc1ccc(C(=O)CSc2c(C(C)C)cnc3c2c(=O)n(C)c(=O)n3C)cc1` the value was “inactive”.
For the compound `Cc1cnc(NC(=O)CSc2nnc(C)s2)s1`, the Potency entry is “inactive”.
In the case of `Cc1cccc(N2CCN(S(=O)(=O)c3ccc4[nH]c(=O)c(=O)[nH]c4c3)CC2C)c1` (stereo not given), the Potency is 35.5 µM (active).
As for `COc1ccc(/C=C2\SC(=S)N(CCC(=O)Nc3ccccn3)C2=O)cc1OC`, the activity change, negative = inhibition is 5.5% [at 0.0935 µM].
Take `CCCCCCC1(C)NC(c2ccc3c(c2)OCO3)=CC(c2ccccc2O)N1` (stereo not given): the Potency entry is “inactive”.
In the case of `O=C1CC(c2ccccc2)CC2=C1C(c1ccco1)n1nc(C(F)(F)F)nc1N2` (stereo not given), the Potency entry is “inactive”.
As for `Cc1ccnc2nc(C(=O)OCC(=O)N(CC(C)C)CC(C)C)nn12`, the Potency entry was “inactive”.
`O=c1[nH]c(=S)[nH]c2[nH]c(=S)[nH]c12`: the Potency is 8.91 µM (active).
Regarding `CC(Nc1ncnc2ccc(-c3ccc4c(c3)OCO4)cc12)c1ccco1` (stereo not given), the Potency entry was “inactive”.
For the compound `CCOc1cccc(C(=O)Nc2nnc(S(=O)(=O)N(C)c3ccc(C)cc3)s2)c1`, the Potency result is “inactive”.
Take `COc1ccc(C(=O)N(Cc2ccccc2)Cc2ccc(OC)c(COc3ccc(NC(C)=O)cc3)c2)c(O)c1`: the Potency result is “inactive”.
In the case of `Cc1cc(=O)oc2cc(OC(C)C(=O)NCCc3ccc(S(N)(=O)=O)cc3)ccc12` (stereo not given), the Potency result was “inactive”.
For the compound `Cc1ccc(-n2ncc3c(NCCCn4ccnc4)ncnc32)cc1Cl`, the Potency entry is “inactive”.
As to `Cc1cc(C(=O)OCC(=O)N2c3ccccc3NC(=O)C2(C)C)c(C)n1-c1ccccc1`, the Potency entry is “inactive”.
As for `CCN(CC)c1nc(C#N)nc(OC)n1`, the Potency entry was “inactive”.
For the compound `COc1ccc(Nc2cc(C(=O)NCCCN(C)c3ccccc3)c3ccccc3n2)c(OC)c1`, the Potency entry was “inactive”.
Same read-out and setting: for `Cc1ccc(C)c(N2C(=O)N(Cc3c(F)cccc3Cl)c3ccccc3S2(=O)=O)c1` the value was “inactive”; for `CCOCN(C(=O)Cn1c(C(C)O)nc2ccccc21)c1c(C)cccc1CC` (stereo not given), 89.1 µM (active); for `COc1ccc(-c2c3c(=O)n(C)c(=O)n(C)c3c3c(C)nc4ccccc4n23)cc1`, “inactive”.
